These results are taken from PubChem BioAssay (NCI).

The panel holds about 83,000 compounds, 20% with a hit somewhere; the sample as a whole holds those more often.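 Results are percent growth after 48 hours of single-concentration exposure. 100 means growth as in untreated cells, lower positive values show inhibition; negative values down to -100 show cell death.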 A number with no mark means an inactive call. Calls of active or inactive are those of the source.

This experiment deals with NCI-H23 lung. Nature of the experiment: NCI-60 one-dose screen, 48 h (100 = growth as untreated, 0 = no growth, -100 = all killed). Conditions: 10 µM unless noted. The procedure:
Growth inhibition of the NCI-H23 human Non-Small Cell Lung tumor cell line is measured as a screen for anti-cancer activity. Cells are grown in 96 well plates and exposed to the test compound for 48 hours. Compounds are tested at a single concentration, which is 10^-5 M for most compounds. The reported endpoint is percent growth (GI% or GIPRCNT), where numbers from 0 - 100% represent growth inhibition, and numbers from -100% - 0 represent cell death. For example, a value of 40 represents 60% growth inhibition. A value of 0 means no net growth occurred over the course of the experiment. A value of -40 indicates 40% of cells at the beginning of the experiment died by the end of the experiment. A value of -100 means all cells are dead at the end of the experiment.
NCI-60 Human Tumor Cell Lines Screen was performed using the standard one-dose NCI protocol, which is described in more detail at https://dtp.cancer.gov/discovery_development/nci-60/default.htm.
Compounds with GIPRCNT values below 10 were considered active. Activity score was based on GIPRCNT using the following formula: […]
Score is 0 for GIPRCNT values of 100 or above, 50 for GIPRCNT values of 0, and 100 for GIPRCNT values of -100.
With `CC1CC=CCC1C1OCC(C)(C)CO1` (stereo not given), the growth is 108%.
Turning to `COC(=O)C1(NC(=O)CNC(=O)OCc2ccccc2)CCCC1`, the growth is 106%.
As for `COc1ccccc1NC(=O)c1sc2nc3c(cc2c1N)C(=O)CCC3`, the growth is 66.7%.
For the compound `O=C(N/N=C/c1ccc(Cl)cc1Cl)c1ccccc1Nc1cccc(C(F)(F)F)c1`, the growth was 70.5%.
With `CC(=O)N1N=C(c2ccc(Cl)cc2)CC1c1c(C)nn(-c2ccccc2)c1N(C)Cc1ccccc1` (stereo not given) the figure was 78.3%; with `COc1ccccc1-n1c(-c2ccc(O)cc2C)cn2c3c(=O)[nH]c(=O)n(C)c3nc12`, 91.6%; with `Oc1c(Cl)cc(Cl)c(Cl)c1Cc1c(O)c(Cl)cc(Cl)c1Cl`, -0.673% (active).
Consider `CC[C@@H](C)/C=C(C)/C=C/C(=O)c1c(O)c(-c2ccc(O)cc2)cn(OC2CC(=O)CCC(C)OC(=O)CC2O)c1=O` (stereo not given in full), for which the growth is 26.8%.
Take `CC(=O)Nc1ccc(C(=O)COc2cccc(/C=C3\CCc4ccccc4C3=O)c2)cc1`: the growth was 84.4%.
The value for `CCOC(CNCc1cc(C)c2[nH]c3ccccc3c2c1C)OCC` was 82.2%.
`CCCCCCCSc1ncnc2[nH]ncc12`: the growth is 93.9%.
`CCOC(=O)C(C(=O)OCC)C1CCCCC1`: the growth was 106%.
In the case of `COc1ccc2c(c1)[n+](=O)c(/C=C/C(=O)c1cc(OC)c(OC)c(OC)c1)c(C)n2[O-]`, the growth was 80%.
Regarding `CSc1nc2nc3c(c(-c4ccc(C)cc4)c2c(=O)[nH]1)CN(C)C/C3=C\c1ccc(C)cc1`, the growth is 88.4%.
With `Cn1c(N2N=C(c3ccc(Cl)cc3)CC2c2ccccc2)nc(-c2ccccc2)c(C#N)c1=O` (stereo not given), the growth is 66.3%.
Turning to `O=C(COc1ccc(/C=C2\Cc3ccccc3C2=O)cc1)c1ccc(Cl)cc1`, the growth is 89.2%.
Consider `CC[N+](CCCCCCCCCC[N+](CC)(c1ccccn1)c1ccccn1)(c1ccccn1)c1ccccn1`, for which the growth is 1.17% (active).
On to `[N-]=[N+]=NCc1ncc(-c2ccc(C(F)(F)F)cc2)c(NC2CCCCCC2)n1`, for which the growth is 66.1% [50 µM].
Take `COc1cc(-c2nc3sc4c(c3c(=O)[nH]2)CCCCCC4)cc(OC)c1OC`: the growth was 22.3%.
`COc1cc(/C=N/NC(=O)c2ccc(C(F)(F)F)nc2Nc2ccc(Cl)cc2C)ccc1O`: the growth was 47.9%.
On to `Cc1nn2c(/C=C3/C(=O)Nc4cc(Cl)ccc43)c(-c3ccccc3)nc2s1`, for which the growth was 34.9%.
For the compound `Fc1ccccc1C1c2ccccc2-c2nccn21` (stereo not given), the growth is 87%.
Take `COc1cc(C2CC(C3C(=O)N(C)C(=O)N(C)C3=O)=NN2c2cc(Cl)cc(Cl)c2)cc(OC)c1OC` (stereo not given): the growth is 93.5%.
For the compound `OCCN1CCN(CCCN2c3ccccc3Sc3ccc(C(F)(F)F)cc32)CC1`, the growth was 65.5%.
Regarding `Cc1ccc(-c2c3c(N)nc(-c4ccncc4)nc3nc3c2c(C)nn3-c2ccccc2)cc1`, the growth is 56.4%.
With `O=C1/C(=C/c2cccc(Cl)c2)CCc2ccccc21` the figure was 101%.
With `CCCCCCCCCCN1CCC(N2CCCCC2)CC1`, the growth was 38%.
With `CC1C(=O)NC2=Nc3ccccc3C(=O)NN21` (stereo not given) the figure was 97.2%; with `CCSc1nc(-c2ccco2)n2nc(-c3ccco3)cc2n1`, 93.5%; with `CCOC(=O)C1C(=O)NC(C(=O)OCC)(C(=O)OCC)C1CC` (stereo not given), 112%.
With `Clc1ccc2[nH]cc(-c3cncn3CCc3ccccc3)c2c1` the figure was 45.6%; with `FC(F)(F)c1ccc(-c2cnc(-c3nn[nH]n3)nc2NC2CCCCCC2)cc1`, 66% [50 µM].
Take `COc1ccc(CNC(=O)c2c(C)n([O-])c3ccccc3[n+]2=O)cc1`: the growth is 93.8%.
The value for `CCOC(=O)/C(=C/CC/C(C)=C/CC/C(C)=C/CCc1ccoc1)CC(=O)N1CCCCC1` was 66.4%.
Regarding `CCOC(=O)c1cc2oc(/C=C/c3cc(=O)c4cc(Cl)ccc4o3)cc2[nH]1`, the growth is 98.6%.
As to `O=C(NN1C(=O)c2cc(C(=O)O)c(C(=O)O)cc2C1=O)c1ccncc1`, the growth is 108%.
For the compound `C/C(=C\CCc1ccoc1)CC/C=C(\C)CCCNc1ccc(F)cc1`, the growth is 100%.
The value for `O=c1ncc(-c2ccc(C(F)(F)F)cc2)c(NC2CCCCCC2)[nH]1` was 64.9%; that for `CCN1CC2=C(Nc3nc(SC)[nH]c(=O)c3C2c2cc(OC)c(OC)c(OC)c2)/C(=C/c2cc(OC)c(OC)c(OC)c2)C1` (stereo not given) was 99.2%.
Consider `CC(C)=CCCC(C)c1ccc(C)c2c1OCN(CC1CCNCC1)C2` (stereo not given), for which the growth was 81.9%.
